The source made the active and inactive calls. Unless noted, the rule behind the calls is not given here.

Among the data in PubChem BioAssay are z-score and composite z-score values, retold here.

Assay [1] is described as follows: HepG2 liver cancer cell viability effects, profiling panel, resazurin fluorescence, 24 h, PK04 Diversity Set (AID 1172). As to conditions: higher = more signal.
Assay [2] is described as follows: basal S. cerevisiae growth modulation, no modifier, primary screen, OD600, strain BY4716, 24 h, basal condition (AID 1173). As to conditions: OD600, 24 h, higher = more signal, called active from +8 up or from −8 down.
Assay [3] in a line: MM1S myeloma cell viability, profiling panel, resazurin fluorescence, basal, 24 h, PK04 Diversity Set (AID 1174). As to conditions: higher = more signal, called active from +8 up or from −8 down. A general note: Alamar Blue is a resazurin reagent that responds to reducing activity.
Assay [4] concerns the target Dihydroorotate dehydrogenase (quinone), mitochondrial (Plasmodium falciparum (isolate 3D7)) (UniProt Q08210). Kind of assay: PfDHODH enzyme inhibitors, primary screen, biochemical, C-terminal His tag, absorbance 600 nm (AID 1175).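 Note: recombinant parasite enzyme with a five histidine tag at its C terminus.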 The conditions noted are these: DCIP absorbance 600 nm, higher = more signal, called active from +8 up or from −8 down.
Assay [5] can be described thus: P. aeruginosa biofilm formation inhibitors, primary screen, strain PAO1, LB-PBS medium, absorbance 600 nm (AID 1176). The conditions noted are these: P. aeruginosa PAO1 growth/biofilm, A600, 12 h; higher = more signal.
Assay [6] is described as follows: S. cerevisiae RM11-1a growth modifiers, primary screen, strain RM11-1a, OD600, basal, 24 h (AID 1177).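 Note: cultures grown under basal conditions with no added stressor.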 As to conditions: OD600, 24 h, higher = more signal, called active from +8 up or from −8 down.
Assay [7] is described as follows: E. coli acrAB mutant growth effects, primary screen, E. coli filamentation inducers, strain DRC39, OD650, 24 h (AID 1178).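 Note: growth measured as culture turbidity by optical density at 650 nm.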 As to conditions: higher = more signal, called active from +8 up or from −8 down.
A short description of assay [8]: E. coli acrAB mutant growth effects, primary screen, E. coli filamentation inducers, strain DRC39, OD650, 48 h (AID 1179).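 Note: screen aims at cell division blockers that make cells filament.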 As to conditions: E. coli DRC39 delta-acrAB growth, higher = more signal, called active from +8 up or from −8 down.
Assay [9] is described as follows: RPMI8226 myeloma cell viability, profiling panel, resazurin fluorescence, basal, 24 h, PK04 Diversity Set (AID 1180).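 Note: RPMI8826 multiple myeloma cell line at 5000 cells per well.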 As to conditions: higher = more signal.
Assay [10] concerns the target E3 ubiquitin-protein ligase XIAP (Homo sapiens) (UniProt P98170). Kind of assay: XIAP binders, primary screen, biophysical, small-molecule microarray, fluorescence 635 nm (AID 1181).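 Note: score merges 667 nm emission and signal to noise over triplicate slides.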 The conditions noted are these: small-molecule microarray binding, higher = more signal.
Assay [11] concerns XIP peptide (Xip251-270) binding. In words: small-molecule binders of XIP peptide, primary screen, biochemical, small-molecule microarray, fluorescence 635/667 nm, 0.1 µg/mL protein (AID 1182). As to conditions: fluorescent protein binding, 635 nm, higher = more signal, called active from +8 up or from −8 down.
For a further assay, the system named is XIP peptide (Xip251-270). In words: small-molecule binders of XIP peptide, primary screen, biochemical, small-molecule microarray, fluorescence 635/667 nm, 0.5 µg/mL protein (AID 1183). The conditions noted are these: small-molecule microarray binding, fluorescence 635 nm; higher = more signal.
A short description of assay [12]: Plasmodium falciparum growth inhibition, primary screen, strain 3D7, DAPI fluorescence, 100 nL (AID 1184).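 Note: parasites grown inside human red blood cells in medium with human serum.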 The conditions noted are these: P. falciparum 3D7 growth, 3 d, higher = more signal.
Assay [13] concerns the target Homeobox protein Hox-A13 (Mus musculus) (UniProt Q62424). Kind of assay: inhibitors of HoxA13-DNA binding, primary screen, biochemical, fluorescence polarization, labeled oligonucleotide (AID 1185). The conditions noted are these: 15 min, higher = more signal, called active from +8 up or from −8 down.
Assay [14] can be described thus: inhibitors of hydroxyurea-induced Chk1 phosphorylation, primary screen, imaging, HeLa, phospho-Chk1 antibody, percent positive cells (AID 1186). The conditions noted are these: hydroxyurea-induced phospho-Chk1 immunofluorescence imaging, higher = more signal.
A short description of assay [15]: inhibitors of hydroxyurea-induced Chk1 phosphorylation, primary screen, imaging, HeLa, phospho-Chk1 nuclear intensity (AID 1187). As to conditions: hydroxyurea-induced phospho-Chk1 immunofluorescence imaging, higher = more signal.

Chain of Homeobox protein Hox-A13 (Mus musculus) (Q62424 whole entry, looked up): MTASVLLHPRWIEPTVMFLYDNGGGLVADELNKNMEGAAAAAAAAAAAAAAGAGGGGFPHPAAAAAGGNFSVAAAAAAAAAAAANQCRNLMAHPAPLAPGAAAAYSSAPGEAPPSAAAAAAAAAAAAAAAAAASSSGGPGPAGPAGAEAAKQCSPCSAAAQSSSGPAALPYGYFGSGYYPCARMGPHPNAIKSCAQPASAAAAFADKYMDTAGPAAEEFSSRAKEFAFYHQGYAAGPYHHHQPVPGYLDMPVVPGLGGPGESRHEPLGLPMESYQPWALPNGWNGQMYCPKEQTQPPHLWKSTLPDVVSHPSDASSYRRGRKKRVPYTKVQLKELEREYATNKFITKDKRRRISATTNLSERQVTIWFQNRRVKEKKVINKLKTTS
Chain of E3 ubiquitin-protein ligase XIAP (Homo sapiens) (P98170 whole entry, looked up): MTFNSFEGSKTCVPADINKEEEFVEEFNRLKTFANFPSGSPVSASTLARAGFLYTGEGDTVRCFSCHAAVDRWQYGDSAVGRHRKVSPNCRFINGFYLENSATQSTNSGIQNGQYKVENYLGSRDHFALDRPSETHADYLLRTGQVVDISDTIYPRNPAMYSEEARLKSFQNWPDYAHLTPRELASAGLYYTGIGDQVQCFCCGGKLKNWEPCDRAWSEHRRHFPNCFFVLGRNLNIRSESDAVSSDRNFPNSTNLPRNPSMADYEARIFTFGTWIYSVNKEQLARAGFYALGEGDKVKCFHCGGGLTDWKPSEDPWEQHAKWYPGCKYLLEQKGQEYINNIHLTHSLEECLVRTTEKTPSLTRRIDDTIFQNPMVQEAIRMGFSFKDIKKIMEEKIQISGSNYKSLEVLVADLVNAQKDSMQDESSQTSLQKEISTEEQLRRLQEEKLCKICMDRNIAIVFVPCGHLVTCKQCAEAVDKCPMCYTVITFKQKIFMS
Chain of Dihydroorotate dehydrogenase (quinone), mitochondrial (Plasmodium falciparum (isolate 3D7)) (Q08210 whole entry, looked up): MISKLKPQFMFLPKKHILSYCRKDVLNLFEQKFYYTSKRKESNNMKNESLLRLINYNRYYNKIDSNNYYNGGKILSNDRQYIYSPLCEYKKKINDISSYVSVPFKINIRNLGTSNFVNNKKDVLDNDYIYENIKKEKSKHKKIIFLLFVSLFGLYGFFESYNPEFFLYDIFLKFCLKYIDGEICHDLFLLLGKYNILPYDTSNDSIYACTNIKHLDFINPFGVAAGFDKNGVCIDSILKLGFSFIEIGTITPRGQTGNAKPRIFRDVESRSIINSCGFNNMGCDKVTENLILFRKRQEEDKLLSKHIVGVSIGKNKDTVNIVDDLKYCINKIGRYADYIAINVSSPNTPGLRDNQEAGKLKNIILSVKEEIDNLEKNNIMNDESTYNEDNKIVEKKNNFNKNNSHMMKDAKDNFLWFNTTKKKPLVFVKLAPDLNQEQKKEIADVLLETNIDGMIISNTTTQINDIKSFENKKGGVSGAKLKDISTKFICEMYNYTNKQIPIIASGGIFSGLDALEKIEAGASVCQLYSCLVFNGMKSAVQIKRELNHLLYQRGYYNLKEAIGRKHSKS

`CC(C)CCC[C@@H](C)[C@H]1CC[C@@]2(C)C3=C(CC[C@]12C)[C@@]1(C)CC[C@H](OC(=O)c2ccc(N)cc2)C(C)(C)C1CC3` (some centres undefined): the z-score in assay [1] is -0.322; in [2], -0.863 (inactive); in assay [3] it was 0.467 (inactive); in assay [5] it was 0.589 (inactive); in [6] it was -2.11 (inactive); in assay [7], 0.965 (inactive). For the same molecule, the z-score was 1.16 (inactive) in [8]; 0.826 in assay [9]; 0.0753 in assay [12]; -1.09 (inactive) in assay [13]; -0.516 (inactive) in [14]; -0.736 (inactive) in [15]. Further, the composite z-score in [4] was -2.03 (inactive); in assay [10], 0.45; in assay [11] it was 0.141 (inactive); in the assay on XIP peptide (Xip251-270) it was 0.132.
As for `O=C1O[C@H](c2ccccc2)[C@H](c2ccccc2)N2[C@H]1[C@@H](C(=O)NC[C@H](O)c1ccccc1)[C@]1(C(=O)Nc3ccccc31)[C@H]2c1ccccc1OCCO`, the z-score in assay [1] is -2.69; in assay [2] it was -0.251 (inactive); in [3], -9.21 (active); in [5], 3.02 (inactive); in assay [6], 1.75 (inactive); in assay [7], 0.346 (inactive). In addition, the z-score is 0.784 (inactive) in [8]; -7.33 in assay [9]; -0.635 in [12]; -3.48 (inactive) in assay [13]; -0.517 (inactive) in assay [14]; -0.538 (inactive) in [15]. Moreover, the composite z-score in [4] was -0.719 (inactive); in assay [10] it was 0.189; in assay [11] it was 2.18 (inactive); in the assay with XIP peptide (Xip251-270), 0.807.
Consider `COC(=O)[C@@]1(Cc2ccc(F)cc2)[C@@H]2[C@@H](CC(=O)[C@H]2CC(=O)C(=O)N2CCCC2)CN1C(=O)c1ccccc1`, for which the z-score in [1] was -0.572; in assay [2], 0.508 (inactive); in assay [3], -1.78 (inactive); in [5] it was 1.03 (inactive); in [6], 0.23 (inactive); in [7] it was -1.25 (inactive). Besides, the z-score was -0.212 (inactive) in [8]; -3.35 in assay [9]; -1.44 in assay [12]; -2.66 (inactive) in assay [13]; 0.853 (inactive) in assay [14]; 1.01 (inactive) in [15]. The composite z-score in assay [4] was -0.238 (inactive); in assay [10] it was -0.0553; in [11], 0.112 (inactive); with XIP peptide (Xip251-270), 0.663.
Take `COC(=O)C(CC#Cc1ccc2c(c1)[C@]1(C(=O)N2)[C@H](C(=O)N2CCc3cc(OC)c(OC)cc3C2)[C@H]2C(=O)O[C@H](c3ccccc3)[C@H](c3ccccc3)N2[C@@H]1c1ccc(O)cc1)C(=O)OC`: the z-score in assay [1] is -0.555; in assay [2], 1.8 (inactive); in [3], 1.26 (inactive); in assay [5], 3.04 (inactive); in assay [6], 3.33 (inactive); in [7] it was 0.414 (inactive). Also, the z-score in assay [8] was 0.356 (inactive); in assay [9], -0.14; in assay [12] it was -2.45; in assay [13], -0.323 (inactive); in assay [14], 0.297 (inactive); in assay [15] it was 0.826 (inactive). The composite z-score in assay [4] is -22.8 (active); in [10], -0.167; in assay [11] it was 0.534 (inactive); in the assay on XIP peptide (Xip251-270), 0.789.
In the case of `CCCc1cc2c(n1Cc1ccc(OC)cc1)C(C)C1CN(C(=O)c3ccccc3)C(C)(C(=O)OC)C21` (centres undefined), the z-score in assay [1] is -1.34; in assay [2], 1.08 (inactive); in assay [3], -1.69 (inactive); in assay [5] it was 1.21 (inactive); in assay [6], 0.864 (inactive); in assay [7], -1.09 (inactive). In addition, the z-score was -0.395 (inactive) in assay [8]; -1.7 in assay [9]; -1.42 in assay [12]; -3.45 (inactive) in assay [13]; 0.5 (inactive) in assay [14]; 0.396 (inactive) in assay [15]. For the same molecule, the composite z-score was -0.118 (inactive) in assay [4], 0.493 in [10], -0.0607 (inactive) in assay [11] and 0.174 in the assay with XIP peptide (Xip251-270).
On to `C[N+](C)(C)CCCC[C@@H]1NC(=O)[C@@H]2C[C@H](C(=O)NCCCCCNC(=O)CS)[C@H](c3cccc(OCCO)c3)N2C1=O`, for which the z-score was 0.839 in [1]; -0.385 (inactive) in assay [2]; 0.223 (inactive) in assay [3]; -0.199 (inactive) in [5]; 0.342 (inactive) in assay [6]; 0.461 (inactive) in assay [7]. In addition, the z-score is 0.983 (inactive) in [8]; 0.228 in assay [9]; 0.0793 in assay [12]; -3.31 (inactive) in [13]; -0.209 (inactive) in assay [14]; -0.123 (inactive) in assay [15]. Also, the composite z-score was 1.09 (inactive) in [4], -0.0562 in [10], 0.17 (inactive) in assay [11] and -0.0808 with XIP peptide (Xip251-270).
As for `O=C1O[C@@H](c2ccccc2)[C@@H](c2ccccc2)N2[C@@H](c3ccc(O)cc3)[C@]3(C(=O)Nc4ccc(C#CC5=CCCCC5)cc43)[C@@H](C(=O)Nc3nc4ccccc4s3)[C@H]12`, the z-score in assay [1] is 0.235; in assay [2], -0.826 (inactive); in assay [3], -0.139 (inactive); in assay [5] it was 2.14 (inactive); in [6], 0.137 (inactive); in [7] it was 0.591 (inactive). The z-score was 0.986 (inactive) in assay [8]; -0.595 in [9]; -0.775 in [12]; 3.56 (inactive) in assay [13]; -0.315 (inactive) in assay [14]; -0.363 (inactive) in [15]. Also, the composite z-score was -0.504 (inactive) in [4], -0.0925 in [10], 0.433 (inactive) in [11] and 0.708 in the assay on XIP peptide (Xip251-270).
With `COc1cccc(C[C@H]2C[C@@H](CO[Si](C(C)C)(C(C)C)C(C)C)N3C(=O)[C@]4(C(C)=O)O[C@]23[C@H]2C(=O)N(C)C(=O)[C@H]24)c1`, the z-score in assay [1] is -1.03; in assay [2], 2.01 (inactive); in [3], -0.713 (inactive); in [5], 1.32 (inactive); in assay [6], 0.979 (inactive); in assay [7], -0.356 (inactive). Moreover, the z-score is -0.152 (inactive) in assay [8]; -2.81 in assay [9]; -0.281 in assay [12]; -3.12 (inactive) in assay [13]; 0.527 (inactive) in assay [14]; 0.139 (inactive) in assay [15]. Moreover, the composite z-score in [4] is 0.564 (inactive); in assay [10], 0.0264; in assay [11], 0.0522 (inactive); in the assay with XIP peptide (Xip251-270) it was 0.459.
Take `O=C1CSC(c2cccc([N+](=O)[O-])c2)N1c1ccccc1` (centres undefined): the z-score in assay [1] was 0.0598; in assay [2], 0.483 (inactive); in [3], -0.0906 (inactive); in [5], 0.199 (inactive); in assay [6] it was 0.468 (inactive); in assay [7] it was 0.869 (inactive). Besides, the z-score in [8] was 0.869 (inactive); in [9], 0.407; in assay [12], 0.464; in assay [13] it was 1.07 (inactive); in [14] it was 0.0304 (inactive); in [15], -0.174 (inactive). Moreover, the composite z-score in [4] was -0.861 (inactive); in [10] it was -0.0056; in [11] it was 0.0504 (inactive); in the assay with XIP peptide (Xip251-270), 0.143.
